Assay outcomes (PubChem BioAssay)
This is a sample that favours compounds with a hit; in the whole collection about 9.6% have one here.
PostGolgi yeast = growth inhibition of a yeast mutant, post-Golgi transport screen. post-Golgi transport phenotypic cell assay. inhibition, % at 10 µM. hit rate 0.9% among 98,000;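 note: yeast cells grown in 1536-well plates; yeast grown about 18 h at 30C before absorbance read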
PLAP act = human PLAP activation. P05187. purified PLAP enzyme, luminescent substrate read-out; stronger effect = higher value. activation fold at 20 µM. hit rate 1.2% among 96,000; in the data active = activation fold above about 2
PostGolgi ctrl = yeast control strain growth, post-Golgi counter-screen; inhibition, % at 10 µM; AID 738; efflux-deficient yeast background strain, growth absorbance A615, 16 h; hit rate 5% among 98,000
hDAT+cocaine = modulates human dopamine transporter uptake under cocaine; Q01959; LLC-PK1 hDAT cells, [14C]-dopamine uptake with cocaine IC80; actives deviate in either direction; B-score at 10 µM; hit rate 1.3% among 110,000;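 active = Z score or B-score, a plate-position-corrected score, falls beyond the plate's 99.7% confidence bounds, in either direction; inactive = both scores lie inside the 99.7% bounds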;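 note: scored against the spread of the other compound wells on the same plate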
Cav32 inh = human Cav3.2 channel inhibition, primary screen; Cav3.2-expressing cells, Fluo-4 calcium fluorescence FDSS; stronger effect = lower value; B-score at 10 µM; hit rate 4% among 100,000; AID 449739;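 active = single-dose well whose peak fluorescence ratio is a statistical outlier from its plate by either plate-standardised score or position-corrected B-score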
Numbers without * were called inactive. Cut-off read from the data, not from the text of the source, unless noted: active = inhibition above about 30%; inactive = the rest.

How did O=C(NCc1ccc2c(c1)OCO2)c1ccc(CS(=O)(=O)c2cccc(C(F)(F)F)c2)o1 do in these assays?
PostGolgi yeast: 95.6*; PLAP act: 1; PostGolgi ctrl: 26.5

What do the screens show for `Cc1sc2nc(SCc3nc(-c4ccccc4)no3)n(-c3ccccc3)c(=O)c2c1C`?
hDAT+cocaine: 1.66; Cav32 inh: 0.0337

How did COCCCN1C(=O)c2[nH]nc(-c3ccccc3O)c2C1c1cccc(Cl)c1 (stereo not given) do in these assays?
PostGolgi yeast: -3.1; PLAP act: 1.5; PostGolgi ctrl: 5.5; hDAT+cocaine: 1.69; Cav32 inh: -6.45*

Results for CCOC(=O)CCCCC(=O)c1[nH]c(=O)[nH]c1CSc1nc2ccccc2[nH]1 ?
PostGolgi yeast: -4.7; PostGolgi ctrl: -9.6; hDAT+cocaine: 0.329; Cav32 inh: 0.221

How did CO/N=C/C(C#N)c1ncc(C(F)(F)F)cc1Cl (stereo not given) do in these assays?
PostGolgi yeast: 4.2; PLAP act: 1; PostGolgi ctrl: 17.5; hDAT+cocaine: -2.49*; Cav32 inh: -2.55

What do the screens show for `O=C(NCc1ccccn1)c1coc(=O)c(Br)c1`?
PostGolgi yeast: -3.6; PLAP act: 1.3; PostGolgi ctrl: 0.0; hDAT+cocaine: -0.346; Cav32 inh: 1.13

What do the screens show for `Cc1ccc(Cl)cc1N1CCN(C(=O)C2CCN(c3nnc(-n4cccc4)s3)CC2)CC1`?
PostGolgi yeast: -0.8; PLAP act: 1.6; PostGolgi ctrl: 21.6; hDAT+cocaine: 1.18; Cav32 inh: -8.22*

How did Cc1ccccc1N1C(=O)CC(Sc2nnc(-c3ccccc3)o2)C1=O (stereo not given) do in these assays?
PostGolgi yeast: -4.2; PLAP act: 1; PostGolgi ctrl: 11.3; hDAT+cocaine: -0.223; Cav32 inh: 0.379

How did Cc1ccc(C(=O)COC(=O)CNC(=O)c2ccco2)cc1 do in these assays?
PostGolgi yeast: 3.7; PLAP act: 1; PostGolgi ctrl: -4.4; hDAT+cocaine: 0.259; Cav32 inh: -0.507

What do the screens show for `O=C(Cc1ccc(Br)cc1)NC1CCCCC1`?
PostGolgi yeast: 6.7; PLAP act: 0.9; PostGolgi ctrl: 5.9; hDAT+cocaine: 0.431; Cav32 inh: 0.922

Results for COc1ccc(-n2c(Cc3cccn3C)nnc2SCC(=O)NCc2ccccc2Cl)cc1 ?
PostGolgi yeast: 1.0; PLAP act: 1.7; PostGolgi ctrl: 8.0; hDAT+cocaine: 1.26; Cav32 inh: 0.27

How did COc1ccc(C(=O)CSc2nc(N)nc(SC)c2C#N)cc1 do in these assays?
PostGolgi yeast: 0.3; PLAP act: 0.9; PostGolgi ctrl: 32.5*; hDAT+cocaine: -0.823; Cav32 inh: -0.172

How did CC(c1ccccc1)N1CCn2c(nc3cc(NC(=O)NC4CCCCC4)ccc32)C1 (stereo not given) do in these assays?
PostGolgi yeast: -2.7; PLAP act: 2.9*; PostGolgi ctrl: 5.8; hDAT+cocaine: 1.1; Cav32 inh: -1.16

How did O=C(NCCCN1CCc2ccccc2C1)Nc1ccc(Cl)cc1 do in these assays?
PostGolgi yeast: 2.8; PLAP act: 1.1; PostGolgi ctrl: 10.4; hDAT+cocaine: -2.52*; Cav32 inh: -1.3

How did CC(CCc1ccccc1)NC(=O)CN1CCN(Cc2ccc(Cl)cc2)C1=O (stereo not given) do in these assays?
PostGolgi yeast: 1.8; PLAP act: 1.5; PostGolgi ctrl: 15.2; hDAT+cocaine: -0.319; Cav32 inh: -8.17*

Results for CCN1C(=O)c2cccc3c(S(=O)(=O)Nc4ccc(OC)cc4OC)ccc1c23 ?
PostGolgi yeast: -4.3; PLAP act: 1.1; PostGolgi ctrl: 18.5; hDAT+cocaine: -1.57

How did Cn1c(SCCOc2ccccc2Cl)nnc1-c1cccs1 do in these assays?
hDAT+cocaine: 0.785; Cav32 inh: -3.1

How did CCCCOc1ccccc1NC(=O)c1ccco1 do in these assays?
PostGolgi yeast: -1.8; PLAP act: 1; PostGolgi ctrl: 8.6; hDAT+cocaine: -0.939; Cav32 inh: -4.46*

Results for CC(=O)Oc1ccc2ccccc2c1C(NC(=O)Cc1ccccc1)c1ccc(Cl)cc1 (stereo not given) ?
PostGolgi yeast: 10.5; PLAP act: 1.1; PostGolgi ctrl: 18.5; hDAT+cocaine: -1.05; Cav32 inh: -9.8*

Results for CCN(CC)C(=O)C1=C(C)NC(=O)NC1c1c(F)cccc1Cl (stereo not given) ?
PostGolgi yeast: -11.4; PLAP act: 1.1; PostGolgi ctrl: -1.6; hDAT+cocaine: -0.794

How did COCCSc1nnc(NC(=O)C(C)(C)C)s1 do in these assays?
PostGolgi yeast: -7.6; PLAP act: 1.1; PostGolgi ctrl: 1.6; hDAT+cocaine: 0.801; Cav32 inh: 0.27

How did COc1cc(/C=C2/CCC/C(=C\c3cc(O)c(OC)c(Cl)c3)C2=O)cc(Cl)c1O do in these assays?
PostGolgi yeast: 1.7; PLAP act: 0.3; PostGolgi ctrl: 22.0; hDAT+cocaine: -0.16; Cav32 inh: 2.15

What do the screens show for `O=C(Nc1ccc(Cl)c(Cl)c1)N1CCSC1c1ccco1` (stereo not given)?
PostGolgi yeast: -6.9; PLAP act: 0.8; PostGolgi ctrl: 7.2; hDAT+cocaine: -2.07*; Cav32 inh: -7.68*

What do the screens show for `CN(CCc1ccccn1)C(=O)Nc1ccc(F)cc1`?
PostGolgi yeast: 2.4; PLAP act: 1; PostGolgi ctrl: 9.9; hDAT+cocaine: -0.399; Cav32 inh: 0.164

Results for Cc1csc(SCC(=O)Nc2nc(-c3ccccc3)cs2)n1 ?
PostGolgi yeast: 0.8; PLAP act: 1.1; PostGolgi ctrl: 15.4; hDAT+cocaine: 0.321; Cav32 inh: -5.98*

How did N=c1c(C(=O)NCc2ccco2)cc2c(=O)n3ccccc3nc2n1Cc1ccccc1 do in these assays?
PostGolgi yeast: 2.6; PLAP act: 1.4; PostGolgi ctrl: 0.0; hDAT+cocaine: 2.08; Cav32 inh: -1.63

Results for CCOC(=O)Cc1cnc(NC(=O)NC(C(=O)OCC)(c2ccccc2)C(F)(F)F)s1 (stereo not given) ?
PostGolgi yeast: 3.3; PLAP act: 1; PostGolgi ctrl: 6.5; hDAT+cocaine: 0.851; Cav32 inh: -4.72

What do the screens show for `CCOC(=O)c1cnn(-c2ncnc3c2cnn3Cc2ccccc2)c1N`?
hDAT+cocaine: -0.026; Cav32 inh: 2.09

What do the screens show for `COc1ccc(C(=O)Nc2ccccc2NC(=O)c2ccco2)cc1OC`?
PostGolgi yeast: -10.0; PLAP act: 1; PostGolgi ctrl: 7.3; hDAT+cocaine: 2.77*; Cav32 inh: -1.3

Results for Cc1cc(NC(=O)CSc2cn(CCNC(=O)c3ccc(Cl)cc3)c3ccccc23)no1 ?
PostGolgi yeast: -6.7; PLAP act: 0.9; PostGolgi ctrl: 4.6; hDAT+cocaine: -0.0495; Cav32 inh: -6.13*

What do the screens show for `COCCNc1nc(SCC(=O)N2CCN(c3ccccc3)CC2)nc2ccccc12`?
PostGolgi yeast: -8.0; PostGolgi ctrl: 8.9; hDAT+cocaine: 1.94; Cav32 inh: 0.0605

What do the screens show for `O=C(CCn1nc(-c2ccccc2)ccc1=O)N1CCOCC1`?
PostGolgi yeast: -4.2; PLAP act: 1; PostGolgi ctrl: 10.0

Results for COC(=O)c1ccccc1NC(NC(=O)c1ccco1)C(=O)c1ccccc1 (stereo not given) ?
PostGolgi yeast: 7.6; PLAP act: 1; PostGolgi ctrl: 4.4; hDAT+cocaine: 0.0106; Cav32 inh: -0.0617

How did CC1Cc2ccccc2N1C(=O)CSc1nc(N)cc(=O)[nH]1 (stereo not given) do in these assays?
PostGolgi yeast: -6.6; PLAP act: 1; PostGolgi ctrl: 3.2; hDAT+cocaine: -0.88; Cav32 inh: -0.258
